Molecules are shown by their SMILES. Records with an inconclusive call do not appear. Where a structure was tested more than once in an assay, its records may differ in their call. Unmarked numbers belong to inactive results. Active and inactive are the calls of the source. Unless noted, the call rests on the fitted dose curve; in most records, active means well fitted curve in the direction sought with a large enough effect in the repeat runs; inconclusive means weak or mixed curves; inactive means no such curve, though single readings can be large; an effect the other way counts as inactive or inconclusive.

In experiment [1] the target is Aryl hydrocarbon receptor (Homo sapiens) (UniProt P35869). As to the kind of experiment: qHTS assay to identify small molecule that activate the aryl hydrocarbon receptor (AhR) signaling pathway (AID 743085). Further: nearly all actives have a fitted effect of over 15% in size. Further: potency means the concentration at half of the fitted maximal effect.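 On activation: HG2L7.5c1 human HepG2 liver cells with stably integrated DRE-driven firefly reporter; series mostly up to about 70 µM.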 The gist of the method:
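AhR agonist activity is inferred from enhanced light output of a DRE-controlled firefly luciferase reporter in HepG2 cells, measured with ONE-Glo following 24 h treatment at 37C.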

Experiment [2] is described as follows: qHTS assay to identify small molecule that activate the aryl hydrocarbon receptor (AhR) signaling pathway - cell viability counter screen (AID 743086). Further: nearly all actives have a fitted effect of over 45% in size. Further: potency means the concentration at half of the fitted maximal effect.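 On viability change, negative = cytotoxic: HepG2 liver cells carrying the AhR DRE luciferase reporter; series mostly up to about 70 µM.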 The gist of the method:
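HepG2-AhR-luc (HG2L7.5c1) cells, 4000/well, were preincubated 5 h at 37C, exposed to compound in qHTS format for 24 hr at 37C, then given CellTiter-Fluor for 30 min; viability was read as fluorescence in the reporter wells.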

The target of experiment [3] is Peroxisome proliferator-activated receptor gamma (Homo sapiens) (UniProt P37231). As to the kind of experiment: qHTS assay to identify small molecule agonists of the peroxisome proliferator-activated receptor gamma (PPARg) signaling pathway (AID 743094; active means well fitted activation curve with a large enough effect in the signal ratio in the repeat runs, not every such curve was filed as active; the % refers to the signal ratio). The procedure, abridged: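 Fluorescence-based beta-lactamase readout in HEK293H PPARg UAS-bla cells after 17 h compound exposure (37C) and 1 h B/G FRET substrate incubation at room temperature.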
Chain of Peroxisome proliferator-activated receptor gamma (Homo sapiens) (P37231 whole entry, looked up): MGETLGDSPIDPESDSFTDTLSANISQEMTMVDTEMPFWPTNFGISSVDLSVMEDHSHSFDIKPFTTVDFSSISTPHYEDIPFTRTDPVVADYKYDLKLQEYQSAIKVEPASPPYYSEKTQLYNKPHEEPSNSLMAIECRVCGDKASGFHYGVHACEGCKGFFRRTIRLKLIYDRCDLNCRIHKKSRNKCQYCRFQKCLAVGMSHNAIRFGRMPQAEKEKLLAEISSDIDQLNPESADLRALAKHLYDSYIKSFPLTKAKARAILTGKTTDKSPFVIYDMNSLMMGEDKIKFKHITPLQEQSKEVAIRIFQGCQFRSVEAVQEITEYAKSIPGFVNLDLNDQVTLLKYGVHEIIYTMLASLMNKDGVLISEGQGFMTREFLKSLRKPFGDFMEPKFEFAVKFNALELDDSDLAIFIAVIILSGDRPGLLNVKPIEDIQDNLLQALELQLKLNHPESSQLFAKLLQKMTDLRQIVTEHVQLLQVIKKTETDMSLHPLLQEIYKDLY
In general terms: Quantitative high-throughput screening tests each substance at several concentrations.

Experiment [4] shares this target. As to the kind of experiment: qHTS assay to identify small molecule antagonists of the peroxisome proliferator-activated receptor gamma (PPARg) signaling pathway (AID 743191; calls by dose curve; further: nearly all actives have a fitted effect of over 30% in size; further: potency means the concentration at half of the fitted maximal effect; on ratio activity, negative = inhibition: series mostly up to about 63 µM). The procedure, abridged: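 GeneBLAzer PPARg UAS-bla HEK293H cells carrying a UAS-driven beta-lactamase reporter were plated at 3000 cells/well, preincubated 5 h at 37C, then given compound for 17 h at 37C; LiveBLAzer B/G FRET substrate was read after 1 h at room temperature.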

Experiment [5] in a line: qHTS assay to identify small molecule antagonists of the peroxisome proliferator-activated receptor gamma (PPARg) signaling pathway - cell viability counter screen (AID 743194). Further: nearly all actives have a fitted effect of over 55% in size. The procedure, abridged:
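PPARg-UAS-bla HEK293H cells were plated, rested 5 h at 37 C, then treated with compounds plus rosiglitazone (50 nM final) for 17 h at 37 C; viability was then read by CellTiter-Glo luminescence after 30 min at room temperature.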

A short description of experiment [6]: qHTS assay for small molecule agonists of the antioxidant response element (ARE) signaling pathway (AID 743202; active means well fitted activation curve with a large enough effect in the signal ratio in the repeat runs, not every such curve was filed as active; the % refers to the signal ratio; further: potency means the concentration at half of the fitted maximal effect). The procedure, abridged:
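Steps: seed ARE-bla HepG2 cells (2,000/well); incubate 5 h at 37 C; add compounds by pin tool; incubate 16 h at 37 C; add FRET substrate; read fluorescence after 2 h at RT.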

Experiment [7] in a line: qHTS assay for small molecule agonists of the antioxidant response element (ARE) signaling pathway - cell viability counter screen (AID 743203; calls by dose curve; further: nearly all actives have a fitted effect of over 55% in size). The gist of the method: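 Parallel cytotoxicity read-out for the ARE-bla screen: HepG2 reporter cells, 16 hrs with compounds, then CellTiter-Glo luminescence.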
Experiment [8] is described as follows: qHTS assay for small molecule activators of the heat shock response signaling pathway - cell viability counter screen (AID 743209). Further: nearly all actives have a fitted effect of over 50% in size. The procedure, abridged:
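To flag cytotoxic compounds, HSE-bla HeLa cells plated at 1500 cells/well were dosed for 5 h at 37 C, followed by the reporter FRET read and then CellTiter-Glo, with luminescence recorded 30 min after reagent addition.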

Experiment [9] is described as follows: qHTS assay for small molecule activators of the heat shock response signaling pathway (AID 743210; active means well fitted activation curve with a large enough effect in the signal ratio in the repeat runs, with a control signal flat, not every such curve was filed as active; the % refers to the signal ratio;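 further: HeLa cells with beta-lactamase reporter driven by heat shock elements; series mostly up to about 63 µM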). The procedure, abridged: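 Activation of heat shock element-controlled beta-lactamase expression is measured in HeLa cells by LiveBLAzer FRET fluorescence, with compound exposure lasting 5 h at 37 C and substrate loading 2.5 h at room temperature.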
A short description of experiment [10]: qHTS assay to identify small molecule agonists of the peroxisome proliferator-activated receptor delta (PPARd) signaling pathway - cell viability counter screen (AID 743211). Further: nearly all actives have a fitted effect of over 55% in size. The procedure, abridged: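 qHTS cell viability: PPARd-bla HEK293H; 17 h cpd, 37C; CellTiter-Glo, luminescence at 30 min RT.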
On the % scale 0 is the no-effect control and ±100 the full control effect.

Chain of Aryl hydrocarbon receptor (Homo sapiens) (P35869 whole entry, looked up): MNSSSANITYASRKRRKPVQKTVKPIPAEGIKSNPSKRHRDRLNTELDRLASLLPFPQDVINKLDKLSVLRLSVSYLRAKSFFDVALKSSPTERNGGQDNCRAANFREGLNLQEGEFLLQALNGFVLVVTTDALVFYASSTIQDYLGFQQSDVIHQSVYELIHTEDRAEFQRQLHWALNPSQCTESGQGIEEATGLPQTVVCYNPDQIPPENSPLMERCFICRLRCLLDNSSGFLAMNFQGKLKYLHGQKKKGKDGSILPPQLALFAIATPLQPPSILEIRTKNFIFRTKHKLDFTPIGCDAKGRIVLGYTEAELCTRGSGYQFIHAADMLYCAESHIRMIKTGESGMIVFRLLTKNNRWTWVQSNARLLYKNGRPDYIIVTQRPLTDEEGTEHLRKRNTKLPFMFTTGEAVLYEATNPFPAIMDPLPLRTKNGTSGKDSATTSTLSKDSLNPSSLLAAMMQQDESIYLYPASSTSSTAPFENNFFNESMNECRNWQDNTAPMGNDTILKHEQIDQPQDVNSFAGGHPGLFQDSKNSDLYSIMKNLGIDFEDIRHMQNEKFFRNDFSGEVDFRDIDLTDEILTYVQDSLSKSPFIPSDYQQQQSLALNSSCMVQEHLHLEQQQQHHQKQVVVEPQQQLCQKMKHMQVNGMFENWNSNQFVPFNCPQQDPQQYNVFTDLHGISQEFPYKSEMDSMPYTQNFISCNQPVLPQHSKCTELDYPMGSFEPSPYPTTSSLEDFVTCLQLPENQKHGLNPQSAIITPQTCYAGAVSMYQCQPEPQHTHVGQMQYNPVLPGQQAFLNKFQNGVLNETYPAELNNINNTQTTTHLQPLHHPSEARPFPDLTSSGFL

For `O=Cc1ccc([N+](=O)[O-])cc1`, the Potency entry in experiment [1], in [2], in experiment [3], in experiment [4], in [5] and in experiment [6] was “inactive” throughout. Further, the Potency entry in experiment [7] and in experiment [10] was “inactive” throughout. Besides, the compound was called inactive in experiment [8] and in experiment [9].
`OCCCO`: the Potency result in experiment [1], in experiment [2], in [3], in experiment [4], in experiment [5] and in [6] was “inactive” in each case. Further, the Potency entry in [7] and in [10] was “inactive” each time. Further, the call in experiment [8] and in experiment [9] was inactive.
As for `COC(=O)C(C)(C)C`, the Potency result in experiment [1], in experiment [2], in [3], in [4], in experiment [5] and in experiment [6] was “inactive” throughout. Moreover, the Potency result in [7] and in [10] was “inactive” in each case. In experiment [9], the call was inactive.
As to `CCN(CCCCOC(=O)c1ccc(OC)c(OC)c1)C(C)Cc1ccc(OC)cc1` (stereo unspecified), the Potency entry in experiment [1], in [2], in [3], in experiment [4], in experiment [5] and in [6] was “inactive” in each case. In addition, the Potency entry in experiment [7] and in experiment [10] was “inactive” throughout. The outcome in experiment [8] and in experiment [9] was inactive.
Consider `CCCOC(C)=O`, for which the Potency result in experiment [1], in experiment [2], in experiment [3], in experiment [4], in [5] and in experiment [6] was “inactive” in each case. In addition, the Potency result in [7] and in [10] was “inactive” throughout. Besides, in experiment [9], the call was inactive.
Take `N#Cc1ccc(CC(=O)c2cccc(C(F)(F)F)c2)cc1`: the Potency entry in experiment [1], in [2], in [3], in [4], in experiment [5] and in [6] was “inactive” throughout. Further, the Potency result in experiment [7] and in experiment [10] was “inactive” in each case. Moreover, the result in experiment [9] was inactive.
As for `C=C(C)C(=O)OCCCCCCCCCCOC(=O)C(=C)C`, the Potency result in experiment [1], in experiment [2], in experiment [3], in experiment [4], in experiment [5] and in experiment [6] was “inactive” each time. Also, the Potency result in experiment [7] and in [10] was “inactive” throughout. Besides, in [8], the result was inactive.
Consider `CC1=C(C)C(=O)C(CCCCC#CCCCC#CCO)=C(C)C1=O`, for which the values for the Potency in experiment [1], in experiment [4] and in [6] were 11.9 µM (active), 29.8 µM (active) and 23.7 µM (active), respectively. The Potency result in experiment [2], in [3], in experiment [5] and in experiment [7] was “inactive” throughout.
As for `CC1=CC(=C(c2ccc(N)cc2)c2ccc(N)cc2)C=CC1=N`, the Potency result in [1] was “inactive”. Moreover, in experiment [2], the Potency was 18.8 µM (active). Moreover, the figures for the viability change, negative = cytotoxic in [2] and in [7] were -14.7% [at 8.47 µM] and -12.3% [at 8.36 µM], respectively. Moreover, the activation was -4.84% [at 7.08 µM] in experiment [3] and -0.545% [at 5.95 µM] in [9]. The values for the activity change, negative = cytotoxicity in experiment [5] and in experiment [8] were -29.3% [at 5.95 µM] and -5.14% [at 5.95 µM], respectively.
Turning to `Nc1ncnc2c1ncn2[C@@H]1O[C@H](CO)[C@@H](O)[C@H]1O`, the Potency result in experiment [1], in [2], in [3], in experiment [4], in experiment [5] and in experiment [7] was “inactive” throughout. Also, in [10], the Potency result is “inactive”. The outcome in experiment [8] and in experiment [9] was inactive.
As to `CC(Cc1ccccc1)(NC(=O)CN)c1ccccc1` (stereo unspecified), the Potency entry in [1], in experiment [2], in experiment [3], in experiment [4], in [5] and in experiment [7] was “inactive” in each case. The Potency result in experiment [10] is “inactive”. The compound was classed as inactive in experiment [8] and in [9].
On to `CCCCCCCCCCCCCCCCCCCl`, for which the activation was -0.694% [at 8.47 µM] in experiment [1], -5.7% [at 7.08 µM] in experiment [3], -2.23% [at 8.36 µM] in experiment [6] and -1.98% [at 5.95 µM] in [9]. For the same compound, the viability change, negative = cytotoxic was -5.7% [at 8.47 µM] in [2] and 1.36% [at 8.36 µM] in experiment [7]. The ratio activity, negative = inhibition in experiment [4] is 3.29% [at 5.95 µM]. Also, the values for the activity change, negative = cytotoxicity in experiment [5], in experiment [8] and in experiment [10] were 3.5% [at 5.95 µM], -2.21% [at 5.95 µM] and 0.407% [at 5.95 µM], respectively.
For `CC(C)(C)c1ccc(CCC=O)cc1`, the Potency entry in experiment [1], in experiment [2], in experiment [3], in [4], in experiment [5] and in experiment [6] was “inactive” in each case. The Potency result in [7] and in experiment [10] was “inactive” throughout. The outcome in [8] and in experiment [9] was inactive.
Consider `O=C1OC(=O)C2CC=CCC12` (stereo unspecified), for which the Potency entry in experiment [1], in experiment [2], in experiment [3], in [4], in experiment [5] and in [6] was “inactive” in each case. For the same compound, the Potency entry in experiment [7] and in experiment [10] was “inactive” throughout. In experiment [8], the compound was classed as inactive.
`CO[C@@H]1COCC[C@@H]1N[C@@H]1CC[C@@](C(=O)N2CCc3ncc(C(F)(F)F)cc3C2)(C(C)C)C1`: the Potency entry in [1], in experiment [2], in experiment [3], in experiment [4], in experiment [5] and in experiment [6] was “inactive” in each case. Also, the Potency result in experiment [7] and in experiment [10] was “inactive” throughout. Also, the compound was called inactive in experiment [8] and in experiment [9].
In the case of `CCCCCCCCCCCCN1CCOCC1`, the Potency result in experiment [1], in [2], in [3], in experiment [4], in experiment [5] and in experiment [6] was “inactive” throughout. Moreover, the Potency result in experiment [10] was “inactive”. The compound was called inactive in experiment [8] and in [9].
In the case of `CCCc1ccc(OC)cc1`, the Potency entry in experiment [1], in [2], in experiment [3], in experiment [4], in experiment [5] and in experiment [6] was “inactive” in each case. The Potency entry in [7] and in experiment [10] was “inactive” throughout. Besides, the outcome in experiment [8] and in [9] was inactive.
In the case of `O=C(OC1C[C@H]2CC[C@@H](C1)[N+]21CCCC1)C(O)(c1ccccc1)c1ccccc1` (stereo partly specified), the Potency entry in experiment [1], in experiment [2], in [3], in [4], in experiment [5] and in experiment [6] was “inactive” in each case. Besides, the Potency result in experiment [10] is “inactive”. In addition, the outcome in experiment [9] was inactive.
Regarding `CCCCCCCCS`, the Potency entry in experiment [1], in [2], in experiment [3], in experiment [4], in experiment [5] and in experiment [6] was “inactive” in each case. Further, the Potency entry in [7] and in experiment [10] was “inactive” throughout. The compound was classed as inactive in experiment [8] and in experiment [9].
Turning to `CCCCCCCCCCCC(=O)OCC`, the Potency result in experiment [1], in experiment [2], in experiment [3], in experiment [4], in [5] and in experiment [6] was “inactive” in each case. Further, in experiment [10], the Potency entry is “inactive”. Further, the compound was classed as inactive in [8] and in experiment [9].
On to `FC1(F)C(F)(F)C(F)(F)C2(F)C(F)(C1(F)F)C(F)(F)C(F)(F)C1(F)C(F)(F)C(F)(F)C(F)(F)C(F)(F)C12F` (stereo unspecified), for which the Potency result in experiment [1], in experiment [2], in [3], in [4], in experiment [5] and in experiment [6] was “inactive” throughout. Further, the Potency result in experiment [10] is “inactive”. Further, the call in experiment [8] and in [9] was inactive.
On to `CC1(C)CC(O)CC(C)(C)N1[O]`, for which the Potency result in experiment [1], in experiment [2], in [3], in [4], in experiment [5] and in experiment [6] was “inactive” in each case. The Potency entry in [7] and in experiment [10] was “inactive” each time. Further, the outcome in [8] and in [9] was inactive.
For `O=C1C=CCCC1`, the Potency result in [1], in experiment [2], in experiment [3], in experiment [4], in experiment [5] and in experiment [6] was “inactive” each time. In addition, the Potency result in experiment [7] and in experiment [10] was “inactive” in each case. The outcome in experiment [9] was inactive.
`O=C(O)c1ccc2cc(O)ccc2c1`: the Potency entry in experiment [1], in experiment [2], in [3], in [4], in [5] and in [6] was “inactive” in each case. Moreover, the Potency result in experiment [7] and in [10] was “inactive” each time. Moreover, the compound was called inactive in experiment [8] and in experiment [9].
For `Cc1cc(C)c(C)c(O)c1`, the Potency result in experiment [1], in experiment [2], in [3], in [4], in experiment [5] and in experiment [7] was “inactive” throughout. Further, the Potency entry in experiment [10] is “inactive”. The call in experiment [8] and in experiment [9] was inactive.

For the origin of these results see PubChem BioAssay (Tox21).
